A selection: hits, their analogues and other compounds. The true share with any hit is near 10%.
HPGD inh – HPGD (human) dehydrogenase inhibition. P15428. purified HPGD, NADH fluorescence kinetic, PGE2 substrate. Potency, µM, most hits filed as inhibitors. 150,000 compounds, 4.3% hits. AID 894
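20 nM HPGD preincubated 15 min at room temperature with compound in 50 mM Tris-HCl pH 8, 0.01% Tween 20. Started with 1 mM NAD+ and 30 uM prostaglandin E2; NADH fluorescence (360/450 nm) read 5 times over 30-s intervals, last minus first.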
12-hLO inh – inhibitors of human 12-lipoxygenase (ALOX12). P18054. purified 12-hLO, xylenol orange hydroperoxide absorbance. Potency, µM (highest dose often 57.1 µM), usual class: inhibitors. 150,000 compounds, 0.12% hits. AID 1452; active = well fitted inhibition curve with a large enough effect; inconclusive = small, poorly fitted or top-dose-only effect; note: nearly all actives have a fitted effect of over 55% in size
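Hydroperoxide formation by human 12-lipoxygenase from 40 uM arachidonic acid was followed colorimetrically via ferric-xylenol orange complex, using the 573/405 nm absorbance ratio. Enzyme concentration was 150 nM, with 30 min reaction at room temperature.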
PNC assembly inh – inhibitors of perinucleolar compartment assembly. AID 2417. PC3M PTB-GFP, PNC prevalence imaging, 16 h; hits give low values. 140,000 compounds, 3.1% hits. activity change (PNC), negative = inhibition, % at 10 µM;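 active = readout at or below -70, meaning at least 70% loss of cells showing the perinucleolar compartment, a nuclear body marking cancer cells; inconclusive = readout between -30 and a set limit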
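Read-out is percentage of cells bearing a perinucleolar compartment, from automated 20x imaging of fixed, Hoechst-stained PC3M PTB-GFP cells. Cells were seeded 4 h, then exposed 16 h to compound (23 nl of library stock) in duplicate plates.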
ALDH1A1 block – inhibitors of human aldehyde dehydrogenase 1A1; P00352; Potency, µM (highest dose often 75.3 µM), hits mostly inhibitors; 220,000 compounds, 7.3% hits; Purified ALDH1A1, NADH fluorescence, propionaldehyde substrate
Target sequence (P00352 whole entry, looked up): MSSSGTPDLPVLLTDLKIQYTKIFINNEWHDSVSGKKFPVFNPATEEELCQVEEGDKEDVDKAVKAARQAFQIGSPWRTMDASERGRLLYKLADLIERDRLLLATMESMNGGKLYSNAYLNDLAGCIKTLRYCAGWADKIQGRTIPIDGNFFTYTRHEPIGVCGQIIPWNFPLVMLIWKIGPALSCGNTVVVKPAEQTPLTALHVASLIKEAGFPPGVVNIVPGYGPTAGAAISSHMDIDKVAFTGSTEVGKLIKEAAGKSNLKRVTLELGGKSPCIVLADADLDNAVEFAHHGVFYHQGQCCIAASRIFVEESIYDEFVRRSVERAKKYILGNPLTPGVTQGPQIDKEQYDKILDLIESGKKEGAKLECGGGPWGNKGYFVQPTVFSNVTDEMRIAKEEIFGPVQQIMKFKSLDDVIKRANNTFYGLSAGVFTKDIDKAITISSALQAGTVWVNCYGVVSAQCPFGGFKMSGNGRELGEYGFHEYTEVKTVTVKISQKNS
LMNA splice mod – changes lamin A minigene splicing in HeLa cells; Potency, µM (series often up to 46.1 µM), most hits filed as inhibitors; AID 1487; 200,000 compounds, 0.01% hits; HeLa LMNA splicing GFP/RFP minigene ratio, 48 h; active = well fitted inhibition curve with a large enough effect in the signal ratio, with a control signal flat, not every such curve was filed as active; inconclusive = small, poorly fitted or top-dose-only effect, or effect the other way, or a change in a side signal; the % refers to the signal ratio
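S3 HeLa stable clones carrying a lamin A-EGFP splicing minigene plus DsRed2 were seeded at 600 cells/well in Opti-MEM with 2% FBS, pin-dosed and incubated 48 h at 37°C. Acumen cytometry (488 nm) gave the GFP/RFP total-intensity ratio.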
Numbers stand for hits; – = inactive; ? = inconclusive; · = not tested or not shown; [ ] = dose if it differs, or a comment. Unless noted, calls come from the whole dose curve; as a rule, active = well fitted inhibition curve with a large enough effect (not every such curve was filed as active); inconclusive = small, poorly fitted or top-dose-only effect, or another doubt; inactive = no such curve, though single readings can be large or run the other way.

SMILES	HPGD inh	12-hLO inh	PNC assembly inh	ALDH1A1 block	LMNA splice mod
O=C(CSc1nc(C2CC2)nc2ccccc12)N1CCc2ccccc2C1	–	–	–	–	?
COc1cc(CCC(=O)NCc2ccc3c(c2)CCN3C(=O)c2ccccc2)cc(OC)c1OC	·	·	·	·	–
O=C(c1cc(-c2ccc(O)cc2)on1)N1CCc2ccccc2C1	12.6µM	–	–	?	–
O=c1c2c3c(sc2ncn1/N=C/c1ccco1)CCCC3	–	–	–	?	–
CC(/C=C/c1ccco1)=N/NC(=O)CNc1ccccc1C	·	·	·	–	·
COc1ccc(-c2cn3nc(N4CCC(C(=O)Nc5ccccc5OC)CC4)sc3n2)cc1	·	·	·	·	–
CCNc1ccc(S(=O)(=O)N(C)C)cc1NCC(=O)Nc1ccccc1Cl	·	·	·	8.9µM	·
COC(=O)Nc1ccc(Oc2ccccc2)cc1	?	–	-93	–	–
Oc1ccc(N=Cc2ccc(O)c(O)c2)cc1	28µM	–	–	13µM	?
N#Cc1c(NC(=O)C2CC(c3ccccc3Cl)=NO2)sc2c1CCC2 (centres undefined)	?	–	–	?	–
O=C(CNC(=O)c1ccc(Oc2ccccc2)cc1)OC1CCCCC1=O (centres undefined)	–	–	–	22.4µM	–
C=CCN1c2ccccc2[C@]23C[C@@H](C(=O)OC)N(S(=O)(=O)c4cccs4)C2=NC(C(=O)OC)=C(C(=O)OC)[C@H]13	–	–[11.4 µM]	·	–[13.5 µM]	–[9.22 µM]
Cc1cc2ccc(OC(=O)c3ccc(N=C(N)N)cc3)cc2oc1=O	?	–[11.4 µM]	·	?	·
Cc1cc(C)c(S(=O)(=O)NCc2ccncc2)c(C)c1	–	–	?	–	?
c1ccc(OCc2nn3c(C4CCCCC4)nnc3s2)cc1	–	–	–	?	–
N#Cc1ccccc1CN1C(=O)c2ccccc2Sc2ccc(C(=O)OCc3ccco3)cc21	·	·	·	·	–
Cc1c(C(=O)OCCOC(C)C)[nH]c2c1C(=O)CC(c1ccco1)C2 (centres undefined)	–	–	-91	25µM	–
CCCS(=O)(=O)c1nc(S(=O)(=O)c2ccc(C)cc2)c(NCCCN2CCOCC2)s1	–	–	–	14.1µM	–
O=C1CN(C(=O)c2ccccc2F)c2ccccc2N1	–	–	?	–	–
CCCCOc1ccc(CNC(=O)C2COc3ccc(OC)cc3C2)cc1 (centres undefined)	·	·	·	·	–
CC(C)(C)C(=O)NC(NC(=S)Nc1sc2c(c1C#N)CCCC2)C(Cl)(Cl)Cl (centres undefined)	?	?	–	6.31µM	–
CCOc1ccc(C(=O)NCc2nc3cccnc3n2Cc2ccc(F)cc2)cc1OCC	·	·	·	·	–
O=C(CSc1ccc(Cl)cc1)NCc1ccco1	·	·	·	–	·
Cc1cc(SCC(=O)OCC(=O)NCC2CCCO2)c(C)cc1Br (centres undefined)	·	·	·	–	·
CCc1ccc(NC(=O)c2ccc(C3SCC(=O)N3CCc3ccccc3)cc2)cc1 (centres undefined)	–	–	–	?	?
SMILES	HPGD inh	12-hLO inh	PNC assembly inh	ALDH1A1 block	LMNA splice mod
O=C(COc1ccc(Cl)cc1)Nc1ccccc1C(=O)OCc1cc(=O)n2ccsc2n1	·	·	·	·	–
COc1ccc(-c2nnn(CC(=O)NCc3ccccc3)n2)cc1OC	–	–	-119	–	?
CCCOc1ccc(/C=C/C(=O)Nc2ccc([N+](=O)[O-])cc2)cc1	·	–	?	–	?
O=C(Nc1ccc2oc(=O)ccc2c1)c1cccnc1	?	–	?	?	–
COC(=O)[C@@]1(Cc2ccc(F)cc2)[C@H]2c3cc(C(=O)N(C)C)n(CCCNc4ccc(C(F)(F)F)cc4Cl)c3C[C@H]2CN1C(=O)c1ccccc1	–	–	·	–	·
COCCNc1nc(-c2ccc(OC)cc2)c(-c2ccc(OC)cc2)s1	·	·	·	28µM	?
CCOc1ccc(C(C)=O)cc1N1C(=O)C2C3C=CC(O3)C2C1=O (centres undefined)	28µM	–	–	22µM	–
Clc1cccc(Oc2ncccn2)c1	–	–	-83	–	–
CCCCCCCCCCCCCCCC(=O)OCC(O)C1OC(=O)C(O)=C1O (centres undefined)	–	–[0.00818 µM]	·	–	·
CCCc1cc(=O)[nH]c(SCC(=O)Nc2ccc3c(c2)CCC3)n1	·	·	·	–	·
CCCCc1c(O)nc2sc3cc(OC)ccc3n2c1=O	16µM	–	–	–	–
COCCOC(=O)c1[nH]c2c(c1C)C(=O)CC(c1ccccc1)C2 (centres undefined)	–	–	-100	–	?
C=CCc1c(C)nc(SC)nc1Nc1ccc(C(C)=O)cc1	–	–	–	8.9µM	?
Nc1nonc1C(=O)NCCN=Cc1cc(Cc2ccccc2)cc(Br)c1O	15.8µM	?	–	–	?
CCOC(=O)c1cc(NC(=O)c2ccoc2C)cc(C(=O)OCC)c1	–	–	–	6.31µM	–
O=C(NC1CCCCCCC1)c1ccccc1-c1ccccc1	–	–	-113.4	?	?
CCOC(=O)c1sc2ncn(C(C)C(=O)OCC)c(=O)c2c1C (centres undefined)	–	–	?	–	–
CN(C(=O)COC(=O)c1cc(S(=O)(=O)N2CCOCC2)c(Cl)cc1Cl)C1CCS(=O)(=O)C1 (centres undefined)	·	·	·	–	–
COc1cccc(C(=O)COc2ccc3c(C)c(Cc4ccccc4)c(=O)oc3c2)c1	–	–	–	0.631µM	?
COc1ccc(-c2ccc(-c3nc4c(c(=O)[nH]c(=O)n4Cc4ccccc4)n3C)o2)c([N+](=O)[O-])c1	28µM	–	–	–	–

From PubChem
